Measurements as given in PubChem BioAssay (NCATS).
Records with an inconclusive call do not appear. The source made the active and inactive calls. The call rests on the fitted dose curve; in most records, active means well fitted inhibition curve with a large enough effect; inconclusive means small, poorly fitted or top-dose-only effect; inactive means flat fitted curve, though single readings scatter.

How the values were obtained:
Assay in all cases: qHTS profiling for inhibitors of Plasmodium falciparum proliferation (AID 504749); further: nearly all actives have a fitted effect of over 60% in size
Conditions in all cases: P. falciparum in erythrocytes, SYBR Green DNA, 72 h; series mostly up to 28.7 µM
CP256 = system: CP256
In short: (§1)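 Each compound contacts P. falciparum-infected red blood cells for 72 h at 37 C; lysis buffer (Tris, EDTA, saponin, Triton X, SYBR Green I) is added and fluorescence measured next morning; values normalized to controls.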

CP260 = system: CP260
In short: as §1

CP262 = system: CP262
In short: as §1

CP265 = system: CP265
In short: as §1

CP268 = system: CP268
In short: as §1

CP269 = system: CP269
In short: as §1

CP286 = system: CP286
In short: as §1

CP291 = system: CP291
In short: as §1

CP297 = system: CP297
In short: as §1

CP305 = system: CP305
In short: as §1

CP315 = system: CP315
In short: as §1

CP325 = system: CP325
In short: as §1

CP329 = system: CP329
In short: as §1

CP335 = system: CP335
In short: as §1

DFO2036 = system: DFO2036
In short: as §1

DIV14 = system: DIV14
In short: as §1

DIV17 = system: DIV17
In short: as §1

DIV30 = system: DIV30
In short: as §1

Dd2 = system: Dd2
In short: as §1

CP266 = system: CP266
In short: as §1

Measured: Potency
Potency means the concentration at half of the fitted maximal effect.

CCc1c2c(nc3ccc(OC(=O)N4CCC(N5CCCCC5)CC4)cc13)-c1cc3c(c(=O)n1C2)COC(=O)[C@]3(O)CC
not listed: CP266
inactive: all other assays above

CC[C@H](C)C(=O)O[C@H]1C[C@@H](C)C=C2C=C[C@H](C)[C@H](CC[C@@H]3C[C@@H](O)CC(=O)O3)[C@H]21
not listed: CP335 | DIV17
inactive: all other assays above

Cc1noc(NS(=O)(=O)c2ccc(N)cc2)c1C
not listed: CP268 | CP315 | CP266
inactive: all other assays above

COc1nc(N)nc2c1ncn2[C@@H]1O[C@H](CO)[C@@H](O)[C@@H]1O
not listed: CP291 | CP297
inactive: all other assays above

CCCCOc1ccc(CC(=O)NO)cc1
active: CP256 1.41 µM | CP260 2.82 µM | CP262 2.56 µM | CP286 3.98 µM | CP291 3.22 µM | CP305 4.55 µM | CP329 3.22 µM | CP335 1.61 µM | DFO2036 2.82 µM | DIV14 1.44 µM | DIV17 2.87 µM | DIV30 2.56 µM | Dd2 3.55 µM

CC(C)OC(=O)C(C(=O)OC(C)C)=C1SC=CS1
not listed: CP335 | DIV14 | DIV30
inactive: all other assays above

CCCc1cc(C(N)=S)ccn1
not listed: CP297
inactive: all other assays above

COC(=O)Nc1nc2ccc(C(=O)c3ccccc3)cc2[nH]1
not listed: CP269 | CP291 | CP305 | CP325 | DIV14 | DIV17 | CP266
inactive: all other assays above

Cc1ncc([N+](=O)[O-])n1CCO
not listed: CP266
inactive: all other assays above

Nc1nc(N)nc(-c2cc(Cl)ccc2Cl)n1
not listed: CP266
inactive: all other assays above

Cc1cccc(N(C)C(=S)Oc2ccc3ccccc3c2)c1
not listed: CP266
inactive: all other assays above

CNNCc1ccc(C(=O)NC(C)C)cc1
not listed: DIV14 | DIV17
inactive: all other assays above

COC(=O)Nc1nc2ccc(Sc3ccccc3)cc2[nH]1
not listed: CP266
inactive: all other assays above

NC(=O)c1cccnc1
not listed: DIV14 | CP266
inactive: all other assays above

NCCCC(O)(P(=O)(O)O)P(=O)(O)O
not listed: CP266
inactive: all other assays above
